Data published in PubChem BioAssay (NCATS).
Several values for one entry are separate records, joined by “and”; a condition that tells them apart may be missing. Identical values can stand only once. Records with an inconclusive call do not appear. Entries that show only a call come without a potency. More than one record can exist for a structure, and the calls need not agree. Activity calls are given as the source filed them. Unless noted, the call rests on the fitted dose curve; in most records, active means well fitted curve in the direction sought with a large enough effect; inconclusive means small, poorly fitted or top-dose-only effect, or another doubt; inactive means no such curve, though single readings can be large; an effect the other way counts as inactive or inconclusive.

Columns and labels:
[1] = molecular target: Atrial natriuretic peptide receptor 1 (Homo sapiens) (UniProt P16066); assay: Natriuretic polypeptide receptor (hNpr1) antagonism - Pilot screen (AID 1347049; calls by dose curve;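 further: agonist-evoked cGMP luminescence read 20 min after hNppA addition; series mostly up to about 58 µM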)
In short: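 HEK293 cells expressing hNpr1 and GloSensor cGMP luciferase, 1500/well, loaded with 2% GloSensor reagent 2 h, compound 30 min at room temperature; luminescence read before and 20 min after 0.1 nM hNppA stimulation.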

[2] = molecular target: Atrial natriuretic peptide receptor 2 (Homo sapiens) (UniProt P20594); assay: Natriuretic polypeptide receptor (hNpr2) antagonism - Pilot subtype selectivity assay (AID 1347050; calls by dose curve)
In short: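 HEK293 cells expressing hNpr2 and a GloSensor cGMP luciferase sensor, 1500/well, preloaded 2 h with 2% GloSensor reagent, compound 30 min, then 1 nM hNppC for 20 min. Antagonism from luminescence after versus baseline pre-read; LOPAC in 1:5 titrations.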

[3] = NS1 protein of Zika virus - qHTS assay to identify small molecule inhibitors in human HEK 293 cells (AID 1347053); further: nearly all actives have a fitted effect of over 55% in size; further: potency means the concentration at half of the fitted maximal effect
In short: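 Inhibition of NS1 expression was scored in HEK 293 cells given compound 1 h ahead of MR766 virus (MOI = 0.5). Following 24 h at 37 C, two anti-NS1 antibodies generated a TR-FRET signal, scaled between uninfected and infected controls.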

[4] = molecular target: T1, Tyrosine-protein phosphatase non-receptor type substrate 1 (Homo sapiens) + Leukocyte surface antigen CD47 (Homo sapiens) (UniProt P78324+Q08722); assay: CD47-SIRPalpha protein protein interaction - LANCE assay qHTS validation (AID 1347057; active means well fitted curve in the direction sought with a large enough effect in the signal ratio, with a control signal flat, not every such curve was filed as active; the % refers to the signal ratio; further: series mostly up to about 38 µM)
In short: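 First, His-tagged CD47 and Eu-labelled anti-His antibody met the compound for 30 min; next, site-specifically biotinylated SIRPalpha was added for 30 min; finally streptavidin-APC was added before reading the TR-FRET ratio.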

[5] = molecular target: T1, Tyrosine-protein phosphatase non-receptor type substrate 1 (Homo sapiens) + Leukocyte surface antigen CD47 (Homo sapiens); assay: CD47-SIRPalpha protein protein interaction - Alpha assay qHTS validation (AID 1347059);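 further: bead proximity luminescence from CD47 binding SIRPalpha after compound preincubation with SIRPalpha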
In short: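 Biotinylated Avi-tagged SIRPalpha (25 nM) preincubated 30 min with compound, then His-tagged CD47 (12.5 nM) added 30 min; AlphaScreen with Ni-NTA acceptor and streptavidin donor beads. PBS pH 7.4, 0.05% IGEPAL, room temperature; 7-point titrations.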

[6] = molecular target: Parathyroid hormone/parathyroid hormone-related peptide receptor (Homo sapiens) (UniProt Q03431); assay: qHTS for PTHR1 Agonists: Optimization Screen against the NCGC LOPAC library (AID 1347079);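 further: GloSensor cAMP luminescence in HEK-293 GP2 cells expressing human PTHR1 with IBMX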
In short: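 Agonist readout: GloSensor cAMP luminescence, read after 15 min at room temperature. HEK-293-derived GP2 line carries PTHR1; compounds tested as a titration for 1 hr at 37C in presence of IBMX. M-PTH (1-15) served as control.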

[7] = qHTS of pediatric cancer cell lines to identify multiple opportunities for drug repurposing: Primary screen for TC32 cells (AID 1347089); further: nearly all actives have a fitted effect of over 60% in size; further: potency means the concentration at half of the fitted maximal effect
In short: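 Luminescent CellTiter-Glo read-out of metabolically active TC32 cells after 48 h compound exposure. Primary: MIPE 11-point, 0.78 nM–46 µM; NPC 8-point, 0.59 nM–46 µM. Confirmatory: 11-point dilutions.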

[8] = qHTS of pediatric cancer cell lines to identify multiple opportunities for drug repurposing: Primary screen for DAOY cells (AID 1347090); further: nearly all actives have a fitted effect of over 55% in size; further: potency means the concentration at half of the fitted maximal effect
In short: (§1)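 Viability measured as metabolically active cells via CellTiter-Glo luminescence following 48 hours of compound exposure, 11-point dilutions in confirmatory testing. 500-1,000 cells/well plated 5 hours before dosing; controls were DMSO and 2.3 µM bortezomib.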

[9] = molecular target: T1, Tyrosine-protein phosphatase non-receptor type substrate 1 (Homo sapiens) + Leukocyte surface antigen CD47 (Homo sapiens); assay: CD47-SIRPalpha protein protein interaction - HTRF assay qHTS validation (AID 1347058; active means well fitted curve in the direction sought with a large enough effect in the signal ratio, not every such curve was filed as active; the % refers to the signal ratio;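 further: recombinant soluble extracellular CD47 with His tag and biotinylated SIRPalpha domains; series mostly up to about 38 µM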)
In short: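 TR-FRET read (Ch1/Ch2 ratio) of soluble extracellular CD47 and Avi-biotinylated SIRPalpha domains in PBS pH 7.4 with 0.05% IGEPAL; 7-point compound titration. Sequential 30 min room-temperature steps; non-biotinylated SIRPalpha as control inhibitor.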

[10] = qHTS of pediatric cancer cell lines to identify multiple opportunities for drug repurposing: Primary screen for SJ-GBM2 cells (AID 1347091); further: potency means the concentration at half of the fitted maximal effect
In short: as §1

Chain of Atrial natriuretic peptide receptor 2 (Homo sapiens) (P20594 whole entry, looked up): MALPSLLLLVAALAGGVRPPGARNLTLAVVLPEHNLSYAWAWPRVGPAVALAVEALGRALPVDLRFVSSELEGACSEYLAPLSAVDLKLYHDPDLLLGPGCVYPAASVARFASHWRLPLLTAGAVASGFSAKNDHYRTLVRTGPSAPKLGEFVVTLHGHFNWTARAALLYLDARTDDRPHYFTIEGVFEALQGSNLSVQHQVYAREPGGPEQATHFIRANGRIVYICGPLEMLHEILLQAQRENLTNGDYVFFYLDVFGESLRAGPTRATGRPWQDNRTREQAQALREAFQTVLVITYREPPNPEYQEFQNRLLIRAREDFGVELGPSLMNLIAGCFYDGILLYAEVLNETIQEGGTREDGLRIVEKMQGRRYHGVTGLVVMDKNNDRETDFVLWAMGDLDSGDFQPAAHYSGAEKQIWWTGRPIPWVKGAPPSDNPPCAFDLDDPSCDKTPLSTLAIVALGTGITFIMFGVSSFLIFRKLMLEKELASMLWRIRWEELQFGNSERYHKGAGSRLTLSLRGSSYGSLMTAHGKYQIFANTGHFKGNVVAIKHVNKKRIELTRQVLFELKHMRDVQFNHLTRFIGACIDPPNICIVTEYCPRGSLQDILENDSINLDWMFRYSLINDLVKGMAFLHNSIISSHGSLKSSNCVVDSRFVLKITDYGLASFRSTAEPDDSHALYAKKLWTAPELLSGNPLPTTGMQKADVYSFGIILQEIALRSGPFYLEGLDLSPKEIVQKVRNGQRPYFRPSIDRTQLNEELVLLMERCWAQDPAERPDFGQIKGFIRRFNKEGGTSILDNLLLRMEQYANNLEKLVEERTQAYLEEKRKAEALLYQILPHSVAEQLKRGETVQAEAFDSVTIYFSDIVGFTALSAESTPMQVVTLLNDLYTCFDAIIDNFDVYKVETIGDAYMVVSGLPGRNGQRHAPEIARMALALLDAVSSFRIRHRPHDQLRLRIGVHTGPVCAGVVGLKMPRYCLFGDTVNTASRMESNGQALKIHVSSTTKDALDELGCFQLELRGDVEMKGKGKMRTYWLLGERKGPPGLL
Chain of Atrial natriuretic peptide receptor 1 (Homo sapiens) (P16066 whole entry, looked up): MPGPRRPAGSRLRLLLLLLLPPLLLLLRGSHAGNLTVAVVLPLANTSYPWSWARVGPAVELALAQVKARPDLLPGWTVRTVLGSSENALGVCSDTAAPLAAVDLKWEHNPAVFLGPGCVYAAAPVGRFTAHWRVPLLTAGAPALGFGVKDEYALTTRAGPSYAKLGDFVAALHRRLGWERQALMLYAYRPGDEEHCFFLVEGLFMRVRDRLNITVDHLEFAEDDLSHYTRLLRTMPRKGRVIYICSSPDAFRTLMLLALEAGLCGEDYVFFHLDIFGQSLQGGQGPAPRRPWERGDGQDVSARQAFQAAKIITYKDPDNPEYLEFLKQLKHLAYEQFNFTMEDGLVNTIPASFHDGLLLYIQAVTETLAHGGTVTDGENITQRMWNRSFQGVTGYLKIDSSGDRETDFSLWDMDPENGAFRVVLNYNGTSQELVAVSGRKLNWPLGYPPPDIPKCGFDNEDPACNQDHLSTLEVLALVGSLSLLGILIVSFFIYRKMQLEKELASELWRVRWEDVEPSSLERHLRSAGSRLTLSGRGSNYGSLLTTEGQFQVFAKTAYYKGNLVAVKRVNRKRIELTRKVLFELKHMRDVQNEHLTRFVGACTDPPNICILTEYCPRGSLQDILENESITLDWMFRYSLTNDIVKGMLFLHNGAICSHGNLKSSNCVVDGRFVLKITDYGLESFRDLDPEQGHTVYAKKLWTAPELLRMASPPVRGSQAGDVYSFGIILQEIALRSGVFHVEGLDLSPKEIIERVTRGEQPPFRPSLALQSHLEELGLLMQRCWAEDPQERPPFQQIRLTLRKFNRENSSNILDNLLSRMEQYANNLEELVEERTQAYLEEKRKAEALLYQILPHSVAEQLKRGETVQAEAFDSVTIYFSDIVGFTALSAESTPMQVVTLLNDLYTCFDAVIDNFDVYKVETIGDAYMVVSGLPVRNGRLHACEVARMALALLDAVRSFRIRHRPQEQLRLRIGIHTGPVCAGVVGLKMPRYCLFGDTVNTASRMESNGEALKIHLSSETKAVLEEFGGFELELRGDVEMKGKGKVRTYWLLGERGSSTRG
Chain of Parathyroid hormone/parathyroid hormone-related peptide receptor (Homo sapiens) (Q03431 whole entry, looked up): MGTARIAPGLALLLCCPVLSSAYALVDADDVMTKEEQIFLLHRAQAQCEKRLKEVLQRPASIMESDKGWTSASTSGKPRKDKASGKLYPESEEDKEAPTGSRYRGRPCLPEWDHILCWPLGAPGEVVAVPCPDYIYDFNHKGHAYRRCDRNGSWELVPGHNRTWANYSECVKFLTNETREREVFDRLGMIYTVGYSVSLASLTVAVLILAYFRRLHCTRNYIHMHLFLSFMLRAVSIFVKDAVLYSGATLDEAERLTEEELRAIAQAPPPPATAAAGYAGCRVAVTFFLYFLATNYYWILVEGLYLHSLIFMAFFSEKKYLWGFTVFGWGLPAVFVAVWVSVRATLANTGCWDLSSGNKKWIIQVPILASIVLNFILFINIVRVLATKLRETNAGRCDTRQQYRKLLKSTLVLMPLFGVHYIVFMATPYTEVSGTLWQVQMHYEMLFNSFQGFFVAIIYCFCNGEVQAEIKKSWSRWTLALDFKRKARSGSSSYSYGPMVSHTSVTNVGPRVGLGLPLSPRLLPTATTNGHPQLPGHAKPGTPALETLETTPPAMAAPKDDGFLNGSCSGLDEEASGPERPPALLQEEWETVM
T1 sequence (P78324 whole entry, looked up): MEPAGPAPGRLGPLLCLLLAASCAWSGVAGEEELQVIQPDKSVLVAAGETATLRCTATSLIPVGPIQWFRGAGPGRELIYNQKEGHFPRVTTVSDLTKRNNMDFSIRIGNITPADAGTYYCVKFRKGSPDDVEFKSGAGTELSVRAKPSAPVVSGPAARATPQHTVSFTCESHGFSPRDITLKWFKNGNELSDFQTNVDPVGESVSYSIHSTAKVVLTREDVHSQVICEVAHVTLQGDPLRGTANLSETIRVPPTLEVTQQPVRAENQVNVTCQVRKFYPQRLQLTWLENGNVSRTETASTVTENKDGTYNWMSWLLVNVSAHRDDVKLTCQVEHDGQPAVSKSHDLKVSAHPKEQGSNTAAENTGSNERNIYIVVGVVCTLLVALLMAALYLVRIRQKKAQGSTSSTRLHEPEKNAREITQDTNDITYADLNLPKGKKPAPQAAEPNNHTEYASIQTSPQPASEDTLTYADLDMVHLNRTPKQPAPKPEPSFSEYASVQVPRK
T1 sequence (Q08722 whole entry, looked up): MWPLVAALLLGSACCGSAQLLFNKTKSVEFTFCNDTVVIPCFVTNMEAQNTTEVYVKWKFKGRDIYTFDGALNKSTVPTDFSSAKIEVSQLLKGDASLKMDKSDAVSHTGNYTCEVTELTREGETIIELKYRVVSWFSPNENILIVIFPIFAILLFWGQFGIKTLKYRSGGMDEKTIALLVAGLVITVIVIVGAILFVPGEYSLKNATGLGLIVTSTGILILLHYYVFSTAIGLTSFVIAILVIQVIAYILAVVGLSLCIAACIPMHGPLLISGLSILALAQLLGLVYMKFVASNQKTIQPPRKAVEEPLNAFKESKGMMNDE

| Structure (SMILES) | outcome [1] | Potency [2] | Potency [3] | outcome [4] | outcome [5] | outcome [6] | Potency [7] | Potency [8] | outcome [9] | Potency [10] |
| --- | --- | --- | --- | --- | --- | --- | --- | --- | --- | --- |
| Cn1cnc([N+](=O)[O-])c1Sc1ncnc2nc[nH]c12 | inactive | inactive | inactive | inactive | inactive | inactive | 10.8 µM (active) and 10.5 µM (active) and 16.5 µM (active) | 1.91 µM (active) and 6.68 µM (active) and 5.9 µM (active) |  |  |
| Nc1ccc(S(=O)(=O)Nc2ccnn2-c2ccccc2)cc1 | inactive | inactive | inactive | inactive | inactive | inactive | inactive | inactive | inactive | inactive |
| CC(=O)Oc1ccccc1C(=O)O | inactive | inactive | inactive | inactive | inactive | inactive | inactive |  | inactive | inactive |
| CCOC(=O)N1CCC(=C2c3ccc(Cl)cc3CCc3cccnc32)CC1 | inactive | inactive | inactive | inactive | inactive | inactive | inactive |  | inactive | 23.5 µM (active) |
| NCCc1ccc(O)c(O)c1 | inactive | inactive | inactive | inactive | inactive | inactive | inactive |  | inactive |  |
| NC(=O)c1cnccn1 | inactive | inactive | inactive | inactive | inactive | inactive | inactive | inactive | inactive | inactive |
| CNC[C@H](O)c1cccc(O)c1 | inactive | inactive | inactive | inactive | inactive | inactive | inactive | inactive | inactive | inactive |
| C1COC(NC(C2CC2)C2CC2)=N1 | inactive | inactive | inactive | inactive | inactive | inactive | inactive | inactive | inactive | inactive |
| OC(CN1CCC(Cc2ccc(F)cc2)CC1)c1ccc(Cl)cc1 (stereo not given) | inactive | inactive | inactive | inactive | inactive | inactive | inactive | inactive | inactive |  |
| Oc1ccc(C2CNCCc3c2cc(O)c(O)c3Cl)cc1 (stereo not given) | inactive | inactive | inactive | inactive | inactive | inactive | inactive | inactive | inactive |  |
| NS(=O)(=O)c1cc2c(cc1Cl)NC=NS2(=O)=O | inactive | inactive | inactive | inactive | inactive | inactive | inactive | inactive | inactive |  |
| Nc1nc2ccc(OC(F)(F)F)cc2s1 | inactive | inactive | inactive | inactive | inactive | inactive | inactive | inactive | inactive | 21.1 µM (active) |
| O=c1[nH]cnc2[nH]ncc12 | inactive | inactive | inactive | inactive | inactive | inactive | inactive | inactive | inactive |  |
| Cc1cn[nH]c1 | inactive | inactive | inactive | inactive | inactive | inactive | inactive | inactive | inactive | inactive |
| Cc1[nH]c(=O)c(C#N)cc1-c1ccc2nccn2c1 | inactive | inactive | inactive | inactive | inactive | inactive | inactive | inactive | inactive | inactive |
| CCCC(CCC)C(=O)O | inactive | inactive | inactive | inactive | inactive | inactive | inactive | inactive | inactive | inactive |
| Cc1ccccc1C(OCCN(C)C)c1ccccc1 (stereo not given) | inactive | inactive | inactive | inactive | inactive | inactive | inactive | inactive | inactive |  |
| NCCCC(N)(C(=O)O)C(F)F (stereo not given) | inactive | inactive | inactive | inactive | inactive | inactive | inactive | inactive | inactive |  |
| Cc1oncc1C(=O)Nc1ccc(C(F)(F)F)cc1 | inactive | inactive | inactive and 11.8 µM (active) | inactive | inactive | inactive |  |  | inactive | inactive |
| CC(C)(C)NCC(O)c1ccc(O)c(CO)c1 (stereo not given) | inactive | inactive | inactive | inactive | inactive | inactive | inactive | inactive | inactive | inactive |
| CCOC(=O)C1=C[C@]2(CC)CCCN3CCc4c(n1c1ccccc41)[C@@H]32 | inactive | inactive | inactive | inactive | inactive | inactive | inactive | inactive | inactive | inactive |
| CC(C[N+](C)(C)C)OC(N)=O (stereo not given) | inactive | inactive | inactive | inactive | inactive | inactive | inactive | inactive | inactive |  |
